Experimental data taken from publication PMC4336329 (PLoS ONE, 2015).
Screen size: about 310,000 compounds; about 2,200 (0.71%) showed an effect of 50% or more. The effect is printed as a negative number. The sample holds strong results, similar compounds and a random draw of the others, so the mix is not that of the screen.

These compounds were tested against human ether-à-go-go-related gene (hERG) potassium channel (human, UniProt Q12809) (assay: primary screen, population patch clamp on CHO cells stably expressing hERG; higher = less effect of the substance).
Chain of human ether-à-go-go-related gene (hERG) potassium channel (Q12809 whole entry, looked up): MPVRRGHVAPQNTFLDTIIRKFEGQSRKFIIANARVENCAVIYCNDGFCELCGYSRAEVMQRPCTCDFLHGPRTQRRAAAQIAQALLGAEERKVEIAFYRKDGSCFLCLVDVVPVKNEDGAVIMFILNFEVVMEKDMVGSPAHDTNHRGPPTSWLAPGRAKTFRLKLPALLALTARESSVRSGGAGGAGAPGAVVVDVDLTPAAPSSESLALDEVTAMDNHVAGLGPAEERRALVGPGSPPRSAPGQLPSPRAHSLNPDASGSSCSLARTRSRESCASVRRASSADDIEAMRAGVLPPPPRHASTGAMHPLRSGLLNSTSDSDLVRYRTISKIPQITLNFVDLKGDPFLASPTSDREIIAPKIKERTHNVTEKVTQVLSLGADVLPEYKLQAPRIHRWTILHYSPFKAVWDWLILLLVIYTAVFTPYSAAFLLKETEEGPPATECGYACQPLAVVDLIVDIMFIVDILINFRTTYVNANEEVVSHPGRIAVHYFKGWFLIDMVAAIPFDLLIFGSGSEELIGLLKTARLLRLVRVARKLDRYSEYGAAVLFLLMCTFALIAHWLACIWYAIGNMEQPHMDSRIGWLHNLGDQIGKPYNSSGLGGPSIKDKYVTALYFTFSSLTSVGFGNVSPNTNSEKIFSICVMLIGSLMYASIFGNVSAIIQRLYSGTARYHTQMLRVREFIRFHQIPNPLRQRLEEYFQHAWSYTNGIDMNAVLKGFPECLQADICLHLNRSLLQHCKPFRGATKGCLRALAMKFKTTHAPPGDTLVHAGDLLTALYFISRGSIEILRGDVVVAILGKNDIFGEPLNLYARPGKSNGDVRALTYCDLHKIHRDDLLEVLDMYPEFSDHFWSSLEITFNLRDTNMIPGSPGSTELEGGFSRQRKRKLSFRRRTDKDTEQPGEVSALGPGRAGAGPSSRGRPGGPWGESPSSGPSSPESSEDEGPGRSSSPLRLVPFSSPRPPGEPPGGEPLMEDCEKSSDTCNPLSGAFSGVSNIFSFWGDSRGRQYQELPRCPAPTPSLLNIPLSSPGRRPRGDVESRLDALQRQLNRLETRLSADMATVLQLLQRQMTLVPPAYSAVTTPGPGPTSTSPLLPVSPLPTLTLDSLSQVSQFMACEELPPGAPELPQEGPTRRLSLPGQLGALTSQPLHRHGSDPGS
`COc1ccc(N2CCc3c(C)nc4c(OC)cccc4c32)cc1` was tested, and the “hERG current change (%, negative = inhibition) at 1uM” value was -28.3%. `Cc1ccc(-c2nn(-c3ccccc3)cc2C(=O)NCC2CCCO2)cc1` (centres unmarked) was tested, and the “hERG current change (%, negative = inhibition) at 1uM” value was 1.49%. For `OCC1(CCOc2ccccc2)CCN(Cc2ccccc2OC(F)F)CC1`, the “hERG current change (%, negative = inhibition) at 1uM” value was -54.4%. `COc1ccc2c(CCNC(=O)c3ccc([N+](=O)[O-])cc3)c[nH]c2c1` was tested, and the “hERG current change (%, negative = inhibition) at 1uM” value was 12.8%. `CCOC(=O)C1(Cc2cccc(OC)c2)CCN(Cc2cnc(N)nc2)CC1` was tested, and the “hERG current change (%, negative = inhibition) at 1uM” value was 5.79%. With `Cl.O=C(COc1ccc(Br)cc1CNCCc1ccccc1)NCc1ccccc1` the “hERG current change (%, negative = inhibition) at 1uM” value was -11.5%. `COc1cc(/C=N/NC(=S)NCC2CCCO2)cc(OC)c1OC` (centres unmarked) was tested, and the “hERG current change (%, negative = inhibition) at 1uM” value was 0.431%. With `COc1cc(Nc2c3c(nc4ccccc24)CCCC3)cc(OC)c1OC` the “hERG current change (%, negative = inhibition) at 1uM” value was -48.3%. In the case of `O=C(NC1CCCCC1)c1ccccc1NC(=O)C1CC(=O)N(c2ccc(Cl)cc2)C1` (centres unmarked), the “hERG current change (%, negative = inhibition) at 1uM” value is reported as 13.2%. In the case of `Cc1cc(OC(C)C(=O)NCCCn2ccnc2)c2c(C)cc(=O)oc2c1` (centres unmarked), the “hERG current change (%, negative = inhibition) at 1uM” value is reported as 9.26%. In the case of `CCc1ccccc1NC(=O)CN1CCN(C(=O)c2cccc(-n3cnnn3)c2)CC1`, the “hERG current change (%, negative = inhibition) at 1uM” value is reported as -5.51%. In the case of `COc1cccc(-n2c(Cc3cc(=O)[nH]c(=O)[nH]3)nnc2SC(C)C)c1`, the “hERG current change (%, negative = inhibition) at 1uM” value is reported as 2.56%. `CC1CCN(S(=O)C23CC4CC(CC(C4)C2)C3)CC1` (centres unmarked) was tested, and the “hERG current change (%, negative = inhibition) at 1uM” value was 16.3%. In the case of `O=C1N(Cc2cccc(Cl)c2)C[C@@H]2C[C@@H](c3ccccn3)N3CCC[C@@]123`, the “hERG current change (%, negative = inhibition) at 1uM” value is reported as 7.23%. `COc1ccc(CN2CCCC(C(=O)c3ccc(Cl)cc3)C2)c(OC)c1` (centres unmarked) was tested, and the “hERG current change (%, negative = inhibition) at 1uM” value was -53.6%. With `CCNc1nc(NCC)nc(N/N=C/c2ccc(Br)cc2)n1` the “hERG current change (%, negative = inhibition) at 1uM” value was 8.67%. In the case of `N=c1c(C(=O)NCc2ccc(F)cc2)cc2c(=O)n3ccccc3nc2n1Cc1ccco1`, the “hERG current change (%, negative = inhibition) at 1uM” value is reported as -85%. With `O=c1[nH]c2cc3c(cc2cc1CN(Cc1ccco1)C(=S)NCC1CCCO1)OCCO3` (centres unmarked) the “hERG current change (%, negative = inhibition) at 1uM” value was 15.1%. `O=C(NCc1n[nH]c(=S)n1-c1cccc(Cl)c1)c1ccc(S(=O)(=O)N2CCCCC2)cc1` was tested, and the “hERG current change (%, negative = inhibition) at 1uM” value was 13.6%. In the case of `Cc1nc(COc2ccc(C(=O)NCc3ccccc3CN3CCCCC3)cc2)cs1`, the “hERG current change (%, negative = inhibition) at 1uM” value is reported as -10.6%. For `CN1CCN(C(=O)/C(=C\c2cccs2)NC(=O)c2ccccc2)CC1`, the “hERG current change (%, negative = inhibition) at 1uM” value was -78.3%. For `CCn1c(SCC(N)=O)nnc1-c1ccc(OC)c(OC)c1`, the “hERG current change (%, negative = inhibition) at 1uM” value was 19.4%. `CCOC(=O)c1sc(-c2ccccc2)nc1C` was tested, and the “hERG current change (%, negative = inhibition) at 1uM” value was 9.24%. `O=C(OCC(=O)N1CCCCC1)c1cccc(NS(=O)(=O)c2ccccc2)c1` was tested, and the “hERG current change (%, negative = inhibition) at 1uM” value was 12.4%. For `COc1ccc(NC(=O)CN2CCN(CC(=O)Nc3ccccc3Cl)CC2)cc1`, the “hERG current change (%, negative = inhibition) at 1uM” value was -79.3%. With `Cc1cc(C(=O)N2CC(C)CC(C)C2)n(-c2ccccc2)n1` (centres unmarked) the “hERG current change (%, negative = inhibition) at 1uM” value was 16.6%. With `COc1ccc(N2CCN(Cc3nc(N)nc(Nc4ccccc4OC)n3)CC2)cc1` the “hERG current change (%, negative = inhibition) at 1uM” value was -14.5%. For `COc1ccc2[nH]cc(C(O)CN3CCC(C(N)=O)CC3)c2c1` (centres unmarked), the “hERG current change (%, negative = inhibition) at 1uM” value was 11.1%. `Cc1ccc(C(=O)N/C(=C\c2ccccc2)C(=O)NCCCn2ccnc2)cc1` was tested, and the “hERG current change (%, negative = inhibition) at 1uM” value was -87%. For `Cc1cccc(N2CCN(CC(O)COCc3cccs3)CC2)c1C` (centres unmarked), the “hERG current change (%, negative = inhibition) at 1uM” value was -63.9%. For `COc1ccc(OCC(O)CN2CCNCC2)cc1.Cl` (centres unmarked), the “hERG current change (%, negative = inhibition) at 1uM” value was 14.6%. In the case of `Cc1ccc(Cn2c(C3CCCN3c3nc(C)cs3)nc3cc(C(F)(F)F)ccc32)cc1` (centres unmarked), the “hERG current change (%, negative = inhibition) at 1uM” value is reported as 8.04%. In the case of `COc1ccc(CN2CCN(Cc3cccc4nonc34)CC2CCO)c(C)c1C` (centres unmarked), the “hERG current change (%, negative = inhibition) at 1uM” value is reported as -7.13%. With `O=C1NC2(CCCCC2)C(=O)N1Cc1cc(=O)n2ccsc2n1` the “hERG current change (%, negative = inhibition) at 1uM” value was 6.06%. For `Cc1ccc(S(=O)(=O)N(C)N=O)cc1`, the “hERG current change (%, negative = inhibition) at 1uM” value was 19.1%. In the case of `O=C(CN1CCOCC1)Nc1ccc(Br)cc1C(=O)c1ccccc1`, the “hERG current change (%, negative = inhibition) at 1uM” value is reported as -3.67%. For `O=C(CN(Cc1ccccc1)S(=O)(=O)c1ccc(Cl)cc1)NCC1CCCO1` (centres unmarked), the “hERG current change (%, negative = inhibition) at 1uM” value was 3.41%. In the case of `CCCOc1cccc(C(=O)NCCNC(=O)c2ccco2)c1`, the “hERG current change (%, negative = inhibition) at 1uM” value is reported as 18.6%. For `Cc1ccc(N2CC(C(=O)N3CCN(C(=O)c4ccco4)CC3)CC2=O)cc1` (centres unmarked), the “hERG current change (%, negative = inhibition) at 1uM” value was -45.8%. With `Cc1ccc(NC(=O)CN2CCC(NC(=O)c3cccc(F)c3)CC2)cc1C` the “hERG current change (%, negative = inhibition) at 1uM” value was -13.4%. With `CCOCCCN(C)C1CCN(C(=O)c2oc3ccccc3c2NC(=O)Cc2ccc([N+](=O)[O-])cc2)CC1` the “hERG current change (%, negative = inhibition) at 1uM” value was -89.1%. With `Cn1c(CCN2CCN(c3ccccn3)CC2)nc2cc(NS(=O)(=O)c3ccc(Cl)cc3)ccc21` the “hERG current change (%, negative = inhibition) at 1uM” value was -69.2%. With `Cc1ccc(OCc2cc(C(=O)NCC(C)(C)N3CCOCC3)no2)cc1C` the “hERG current change (%, negative = inhibition) at 1uM” value was 4.83%. In the case of `COc1cc(CCC(=O)N2CCN(c3ccccc3)CC2)cc(OC)c1OC`, the “hERG current change (%, negative = inhibition) at 1uM” value is reported as -0.0932%. In the case of `CCCn1c(N)c(C(=O)CN(C)CC(=O)Nc2ccc(F)cc2)c(=O)[nH]c1=O`, the “hERG current change (%, negative = inhibition) at 1uM” value is reported as -20%. In the case of `COc1ccc(C(=O)NCc2ccc3c(c2)OCO3)c(OC)c1`, the “hERG current change (%, negative = inhibition) at 1uM” value is reported as 13.6%. `CC1CC(C)CN(CCCOc2ccccc2[N+](=O)[O-])C1.O=C(O)C(=O)O` (centres unmarked) was tested, and the “hERG current change (%, negative = inhibition) at 1uM” value was 5.91%. `CCC(C)N(CCNC(=O)CC1Oc2ccc(C)cc2NC1=O)C1CCCCC1` (centres unmarked) was tested, and the “hERG current change (%, negative = inhibition) at 1uM” value was -58.1%. With `O=C(Nc1ccccc1)/C(=C\c1cccs1)NC(=O)c1ccccc1` the “hERG current change (%, negative = inhibition) at 1uM” value was 14.9%. `CCOCCCNC(=O)CN(Cc1ccc(Cl)cc1)S(C)(=O)=O` was tested, and the “hERG current change (%, negative = inhibition) at 1uM” value was 8.42%. For `C=C(C)Cn1c(SCC#N)nc2ccccc2c1=O`, the “hERG current change (%, negative = inhibition) at 1uM” value was 3.85%. For `COc1cccc(CNn2c(-c3cccc(C)c3)nc3ccccc3c2=O)c1`, the “hERG current change (%, negative = inhibition) at 1uM” value was 6.03%. For `Cn1c([O-])c(Cc2cccc(Cl)c2Cl)c(=O)n(C)c1=O.[NH4+]`, the “hERG current change (%, negative = inhibition) at 1uM” value was 17.5%. In the case of `CCCn1c(=N)c(C(=O)NCC2CCCO2)cc2c(=O)n3cccc(C)c3nc21` (centres unmarked), the “hERG current change (%, negative = inhibition) at 1uM” value is reported as -78.3%. `COC(=O)c1ccc(CN2CCC(CO)(Cc3ccc(OC)cc3)CC2)cc1` was tested, and the “hERG current change (%, negative = inhibition) at 1uM” value was -35.1%. For `CCN1c2ccccc2-c2nc3ccccc3n2C1c1cccs1` (centres unmarked), the “hERG current change (%, negative = inhibition) at 1uM” value was 4.28%.
